In the supplement of paper PMC11732987, “Enantioselective OTUD7B fragment discovery through chemoproteomics screening and high-throughput optimisation” (Communications Chemistry, 2025):

Columns and labels:
Assay in all cases: log2 ratio of Biotin-Ahx-Ub-VS probe labelling (fragment/DMSO); higher = less target engagement (more negative = stronger competition), active = hit call of the paper (q ≤ 0.05, log2 ratio ≤ -1)
Conditions in all cases: compound concentration: 200 uM; treatment time: 3 h
USP34 = USP34 (UniProt Q70CQ2)
USP34, sequence (Q70CQ2 whole entry, the tested form may be a part): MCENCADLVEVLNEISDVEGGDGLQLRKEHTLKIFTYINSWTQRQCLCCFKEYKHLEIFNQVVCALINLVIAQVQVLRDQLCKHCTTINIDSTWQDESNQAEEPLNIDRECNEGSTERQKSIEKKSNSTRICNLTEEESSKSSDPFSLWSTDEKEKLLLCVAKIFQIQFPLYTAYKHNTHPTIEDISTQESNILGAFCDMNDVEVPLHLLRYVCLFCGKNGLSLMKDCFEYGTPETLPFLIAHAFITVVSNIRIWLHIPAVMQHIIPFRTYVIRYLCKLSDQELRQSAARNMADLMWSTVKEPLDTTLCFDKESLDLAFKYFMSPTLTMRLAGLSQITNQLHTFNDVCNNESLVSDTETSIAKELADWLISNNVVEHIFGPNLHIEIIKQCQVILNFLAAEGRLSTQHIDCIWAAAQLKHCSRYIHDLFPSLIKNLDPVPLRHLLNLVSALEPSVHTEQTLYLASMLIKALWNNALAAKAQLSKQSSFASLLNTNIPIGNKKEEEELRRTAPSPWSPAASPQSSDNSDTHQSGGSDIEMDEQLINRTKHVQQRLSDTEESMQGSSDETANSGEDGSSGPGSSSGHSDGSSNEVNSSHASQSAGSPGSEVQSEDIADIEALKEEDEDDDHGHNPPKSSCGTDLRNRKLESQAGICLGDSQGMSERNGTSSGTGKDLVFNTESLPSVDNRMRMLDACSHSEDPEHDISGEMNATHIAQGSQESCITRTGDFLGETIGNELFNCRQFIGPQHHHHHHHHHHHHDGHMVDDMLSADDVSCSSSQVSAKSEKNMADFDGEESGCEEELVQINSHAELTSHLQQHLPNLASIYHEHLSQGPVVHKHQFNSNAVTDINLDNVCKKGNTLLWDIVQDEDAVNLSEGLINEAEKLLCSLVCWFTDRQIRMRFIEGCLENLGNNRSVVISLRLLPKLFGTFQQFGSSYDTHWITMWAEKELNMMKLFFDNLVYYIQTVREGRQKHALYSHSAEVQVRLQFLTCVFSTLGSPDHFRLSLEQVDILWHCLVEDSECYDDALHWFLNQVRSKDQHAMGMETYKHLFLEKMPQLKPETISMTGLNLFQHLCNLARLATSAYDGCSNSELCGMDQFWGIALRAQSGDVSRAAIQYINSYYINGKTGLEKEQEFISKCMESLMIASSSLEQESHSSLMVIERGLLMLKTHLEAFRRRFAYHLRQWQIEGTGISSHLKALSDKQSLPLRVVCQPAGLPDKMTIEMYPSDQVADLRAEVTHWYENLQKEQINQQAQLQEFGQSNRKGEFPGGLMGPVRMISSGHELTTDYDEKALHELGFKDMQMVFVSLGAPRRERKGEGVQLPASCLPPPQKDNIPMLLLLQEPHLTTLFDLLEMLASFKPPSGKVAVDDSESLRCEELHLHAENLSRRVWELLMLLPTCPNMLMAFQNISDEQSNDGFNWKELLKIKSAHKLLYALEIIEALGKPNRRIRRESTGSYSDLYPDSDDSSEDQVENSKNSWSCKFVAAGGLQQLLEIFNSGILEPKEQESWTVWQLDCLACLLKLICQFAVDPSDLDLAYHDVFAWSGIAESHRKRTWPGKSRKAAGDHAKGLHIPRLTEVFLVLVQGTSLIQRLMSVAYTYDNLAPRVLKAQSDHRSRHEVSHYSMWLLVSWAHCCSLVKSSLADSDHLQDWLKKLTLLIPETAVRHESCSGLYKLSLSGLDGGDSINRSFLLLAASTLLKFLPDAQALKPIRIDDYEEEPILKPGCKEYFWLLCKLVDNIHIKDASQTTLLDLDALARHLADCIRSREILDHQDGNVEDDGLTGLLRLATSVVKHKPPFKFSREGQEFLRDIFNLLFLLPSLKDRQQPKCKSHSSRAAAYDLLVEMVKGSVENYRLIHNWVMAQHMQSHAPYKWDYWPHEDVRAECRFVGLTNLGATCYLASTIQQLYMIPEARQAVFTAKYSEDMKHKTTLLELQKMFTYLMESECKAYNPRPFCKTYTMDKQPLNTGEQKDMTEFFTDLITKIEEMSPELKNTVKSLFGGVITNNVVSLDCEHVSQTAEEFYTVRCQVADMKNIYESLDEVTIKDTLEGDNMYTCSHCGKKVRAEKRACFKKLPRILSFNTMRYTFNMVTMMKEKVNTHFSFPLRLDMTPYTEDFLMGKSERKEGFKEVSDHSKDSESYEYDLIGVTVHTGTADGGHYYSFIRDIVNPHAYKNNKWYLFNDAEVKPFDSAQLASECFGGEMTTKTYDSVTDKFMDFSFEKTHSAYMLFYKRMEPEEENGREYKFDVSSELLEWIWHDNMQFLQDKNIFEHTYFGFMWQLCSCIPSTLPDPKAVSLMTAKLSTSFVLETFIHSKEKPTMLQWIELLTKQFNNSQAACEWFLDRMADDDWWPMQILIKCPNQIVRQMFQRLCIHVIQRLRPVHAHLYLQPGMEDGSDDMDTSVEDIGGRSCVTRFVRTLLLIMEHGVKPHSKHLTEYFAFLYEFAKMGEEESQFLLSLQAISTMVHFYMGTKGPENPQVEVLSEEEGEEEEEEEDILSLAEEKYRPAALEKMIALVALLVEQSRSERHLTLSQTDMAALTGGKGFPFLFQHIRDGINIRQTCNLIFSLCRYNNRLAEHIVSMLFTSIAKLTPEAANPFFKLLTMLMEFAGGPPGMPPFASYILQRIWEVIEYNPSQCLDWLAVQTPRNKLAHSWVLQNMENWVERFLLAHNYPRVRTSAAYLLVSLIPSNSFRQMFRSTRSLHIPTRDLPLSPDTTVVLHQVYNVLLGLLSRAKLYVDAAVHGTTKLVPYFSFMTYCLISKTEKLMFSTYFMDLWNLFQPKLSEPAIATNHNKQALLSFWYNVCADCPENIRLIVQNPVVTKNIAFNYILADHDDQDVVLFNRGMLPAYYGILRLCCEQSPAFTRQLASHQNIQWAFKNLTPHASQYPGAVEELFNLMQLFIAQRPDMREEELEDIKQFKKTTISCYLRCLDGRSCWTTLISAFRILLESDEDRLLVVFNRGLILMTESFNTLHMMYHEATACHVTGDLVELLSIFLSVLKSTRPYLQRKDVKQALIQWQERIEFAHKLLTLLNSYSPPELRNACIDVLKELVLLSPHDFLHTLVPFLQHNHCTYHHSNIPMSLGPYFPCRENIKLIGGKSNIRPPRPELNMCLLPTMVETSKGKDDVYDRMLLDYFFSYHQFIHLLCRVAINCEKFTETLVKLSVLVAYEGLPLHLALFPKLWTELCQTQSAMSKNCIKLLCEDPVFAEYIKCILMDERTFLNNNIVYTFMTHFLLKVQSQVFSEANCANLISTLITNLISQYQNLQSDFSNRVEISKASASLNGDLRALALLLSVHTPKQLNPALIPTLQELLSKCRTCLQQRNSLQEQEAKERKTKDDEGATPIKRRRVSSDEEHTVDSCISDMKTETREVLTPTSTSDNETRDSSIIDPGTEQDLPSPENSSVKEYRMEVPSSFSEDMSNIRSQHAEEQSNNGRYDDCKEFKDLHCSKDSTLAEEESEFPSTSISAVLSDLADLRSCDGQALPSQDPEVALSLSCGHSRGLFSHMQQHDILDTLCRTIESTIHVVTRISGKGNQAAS
Summary of the method: (§1)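 Each value is an average log2 ratio of fragment to vehicle, tested by unpaired t-test. The underlying Spectronaut label-free quantities were global-median-normalised, and only proteins with ≥2 unique peptides were included. Triplicate HEK293T lysate samples (495 µg) were exposed to fragment at 200 µM or vehicle for 3 h, then to Biotin-Ahx-Ub-VS at 0.5 µM final for 1 h, before NeutrAvidin enrichment of labelled DUBs, LysC and trypsin digestion, and diaPASEF LC-MS/MS.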

USP36 = target: T1, USP36 (UniProt Q9P275)
T1 sequence (whole entry): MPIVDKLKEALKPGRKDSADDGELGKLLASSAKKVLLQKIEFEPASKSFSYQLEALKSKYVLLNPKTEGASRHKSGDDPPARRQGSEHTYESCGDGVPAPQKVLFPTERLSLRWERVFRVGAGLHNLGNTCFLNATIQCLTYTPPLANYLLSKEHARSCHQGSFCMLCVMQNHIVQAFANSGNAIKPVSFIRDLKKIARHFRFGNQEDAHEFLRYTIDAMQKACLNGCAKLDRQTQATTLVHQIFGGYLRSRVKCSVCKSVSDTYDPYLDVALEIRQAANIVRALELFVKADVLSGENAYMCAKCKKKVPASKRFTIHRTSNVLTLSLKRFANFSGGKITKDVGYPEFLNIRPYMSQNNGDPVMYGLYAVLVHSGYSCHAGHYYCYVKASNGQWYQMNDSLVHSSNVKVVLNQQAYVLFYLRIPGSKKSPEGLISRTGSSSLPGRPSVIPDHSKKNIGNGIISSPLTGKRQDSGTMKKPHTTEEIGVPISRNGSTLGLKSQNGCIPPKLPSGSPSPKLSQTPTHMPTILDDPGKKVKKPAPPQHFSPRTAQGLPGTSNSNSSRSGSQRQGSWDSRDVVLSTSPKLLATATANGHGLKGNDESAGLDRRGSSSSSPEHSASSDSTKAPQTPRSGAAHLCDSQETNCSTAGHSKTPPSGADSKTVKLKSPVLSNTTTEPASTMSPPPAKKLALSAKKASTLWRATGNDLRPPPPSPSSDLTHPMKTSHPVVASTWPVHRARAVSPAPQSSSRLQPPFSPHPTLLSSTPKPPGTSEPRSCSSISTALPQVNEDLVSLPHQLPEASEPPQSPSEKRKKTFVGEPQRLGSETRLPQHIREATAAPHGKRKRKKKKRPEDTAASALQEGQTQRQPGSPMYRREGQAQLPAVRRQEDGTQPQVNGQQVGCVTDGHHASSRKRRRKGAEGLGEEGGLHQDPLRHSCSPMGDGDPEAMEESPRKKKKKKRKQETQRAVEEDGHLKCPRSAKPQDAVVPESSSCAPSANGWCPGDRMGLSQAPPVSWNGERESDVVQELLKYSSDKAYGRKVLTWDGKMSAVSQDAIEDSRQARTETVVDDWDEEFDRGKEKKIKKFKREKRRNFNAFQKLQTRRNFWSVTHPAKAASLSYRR
Summary of the method: as §1

USP38 = target: T2, USP38 (UniProt Q8NB14)
T2 sequence (whole entry): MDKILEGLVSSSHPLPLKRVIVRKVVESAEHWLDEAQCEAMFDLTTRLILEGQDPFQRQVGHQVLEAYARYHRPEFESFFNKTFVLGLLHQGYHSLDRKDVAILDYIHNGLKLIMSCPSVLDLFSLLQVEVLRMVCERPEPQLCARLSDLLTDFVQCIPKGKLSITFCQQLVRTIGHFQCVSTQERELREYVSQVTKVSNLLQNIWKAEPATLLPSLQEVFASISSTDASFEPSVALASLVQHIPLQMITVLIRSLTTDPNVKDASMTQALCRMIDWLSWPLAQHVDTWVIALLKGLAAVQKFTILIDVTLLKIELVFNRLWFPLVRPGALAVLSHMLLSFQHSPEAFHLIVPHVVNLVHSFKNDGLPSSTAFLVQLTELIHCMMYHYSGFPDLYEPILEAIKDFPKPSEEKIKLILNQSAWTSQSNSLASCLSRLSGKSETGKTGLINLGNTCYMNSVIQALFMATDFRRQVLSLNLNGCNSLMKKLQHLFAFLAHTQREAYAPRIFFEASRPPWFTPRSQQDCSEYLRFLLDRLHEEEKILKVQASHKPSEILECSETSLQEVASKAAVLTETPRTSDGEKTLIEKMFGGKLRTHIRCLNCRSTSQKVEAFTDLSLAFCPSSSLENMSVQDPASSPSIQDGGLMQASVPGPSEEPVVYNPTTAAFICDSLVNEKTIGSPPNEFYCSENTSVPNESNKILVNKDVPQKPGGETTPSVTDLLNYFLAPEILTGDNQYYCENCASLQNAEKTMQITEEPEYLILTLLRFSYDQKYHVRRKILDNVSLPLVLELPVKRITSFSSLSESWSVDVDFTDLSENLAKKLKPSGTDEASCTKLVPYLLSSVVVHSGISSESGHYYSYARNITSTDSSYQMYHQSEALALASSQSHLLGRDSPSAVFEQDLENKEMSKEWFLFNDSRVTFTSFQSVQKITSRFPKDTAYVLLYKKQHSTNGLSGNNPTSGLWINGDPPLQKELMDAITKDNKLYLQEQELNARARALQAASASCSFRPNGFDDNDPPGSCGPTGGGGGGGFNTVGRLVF
Summary of the method: as §1

USP39 = target: T3, USP39 (UniProt Q53GS9)
T3 sequence (whole entry): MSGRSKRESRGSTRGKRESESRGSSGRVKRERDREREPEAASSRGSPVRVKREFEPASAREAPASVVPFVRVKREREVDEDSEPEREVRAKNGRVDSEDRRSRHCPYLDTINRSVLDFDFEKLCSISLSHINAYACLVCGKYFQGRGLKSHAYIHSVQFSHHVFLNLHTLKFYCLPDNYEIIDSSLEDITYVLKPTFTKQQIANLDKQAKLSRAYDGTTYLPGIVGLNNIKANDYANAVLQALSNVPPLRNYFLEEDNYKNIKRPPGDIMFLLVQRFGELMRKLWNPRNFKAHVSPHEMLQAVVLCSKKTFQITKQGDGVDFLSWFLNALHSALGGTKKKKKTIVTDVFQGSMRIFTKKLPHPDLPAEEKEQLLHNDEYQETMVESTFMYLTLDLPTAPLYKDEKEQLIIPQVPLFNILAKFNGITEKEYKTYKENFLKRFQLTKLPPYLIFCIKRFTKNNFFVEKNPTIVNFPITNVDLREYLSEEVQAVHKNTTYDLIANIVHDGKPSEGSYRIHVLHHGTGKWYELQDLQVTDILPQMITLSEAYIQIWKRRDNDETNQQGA
Summary of the method: as §1

USP4 = target: T4, USP4 (UniProt Q13107)
T4 sequence (whole entry): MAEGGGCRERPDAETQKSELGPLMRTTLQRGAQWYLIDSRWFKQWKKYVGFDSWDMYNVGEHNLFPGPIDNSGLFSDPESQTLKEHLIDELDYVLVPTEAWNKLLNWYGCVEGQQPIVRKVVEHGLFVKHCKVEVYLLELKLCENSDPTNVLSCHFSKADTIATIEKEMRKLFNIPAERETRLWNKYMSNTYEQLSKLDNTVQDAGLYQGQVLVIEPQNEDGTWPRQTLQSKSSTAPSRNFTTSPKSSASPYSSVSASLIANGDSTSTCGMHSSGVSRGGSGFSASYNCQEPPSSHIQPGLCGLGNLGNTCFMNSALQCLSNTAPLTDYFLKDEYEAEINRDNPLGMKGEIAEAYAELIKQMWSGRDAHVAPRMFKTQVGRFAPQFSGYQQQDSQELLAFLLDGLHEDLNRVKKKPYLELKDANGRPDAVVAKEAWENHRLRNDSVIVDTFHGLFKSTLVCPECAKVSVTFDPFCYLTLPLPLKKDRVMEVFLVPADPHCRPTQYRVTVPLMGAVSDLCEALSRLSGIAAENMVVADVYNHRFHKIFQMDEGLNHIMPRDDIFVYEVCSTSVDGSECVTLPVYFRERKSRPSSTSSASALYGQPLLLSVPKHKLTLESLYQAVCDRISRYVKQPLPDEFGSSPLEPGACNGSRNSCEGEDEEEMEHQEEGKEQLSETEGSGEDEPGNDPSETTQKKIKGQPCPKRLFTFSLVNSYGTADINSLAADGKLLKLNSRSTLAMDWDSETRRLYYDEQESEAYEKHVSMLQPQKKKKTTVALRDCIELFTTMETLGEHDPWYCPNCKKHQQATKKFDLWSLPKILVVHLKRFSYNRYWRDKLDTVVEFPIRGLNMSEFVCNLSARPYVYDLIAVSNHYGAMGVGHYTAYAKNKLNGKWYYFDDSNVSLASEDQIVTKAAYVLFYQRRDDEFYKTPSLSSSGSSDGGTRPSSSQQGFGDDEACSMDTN
Summary of the method: as §1

Measured: log2 ratio of Biotin-Ahx-Ub-VS probe labelling

Cc1cccn2cc(CCNC(=O)CCl)nc12.Cl
inactive: USP34 -0.083 | USP36 -0.0485 | USP38 -0.247 | USP39 -0.319 | USP4 -0.12
